The structures appear in SMILES notation. Activity calls are given as the source filed them. Rule as the data show it: active = log2 fold change growth below about -1.8; inactive = the rest.

A short description of this test: anthelmintic activity against nematode growth – whole organism, log2 fold change (AID 1259336).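 Also: growth scored by imaging after five days at 20 °C.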 The following applies: C. elegans growth, anthelmintic screen; active compounds read low.
Turning to `CC(=O)Oc1ccccc1C(=O)Nc1ncc([N+](=O)[O-])s1`, the log2 fold change growth is 0.253 (inactive).

On to `COc1cc(C2=NCCN2)cc2cc(-c3ccc(C4=NCCN4)cc3)oc12`, for which the log2 fold change growth is 0.303 (inactive).

For `CNC(=O)[C@@H]1Cc2ccccc2N1C(=O)Cc1ccc(F)cc1`, the log2 fold change growth is 0.145 (inactive).

Take `O=C(NCc1nnc2n1CCCCC2)c1ccc(-c2ccc(F)cc2)o1`: the log2 fold change growth was 0.174 (inactive).

As to `CN1CCC(c2cc(-c3ccncc3)c(-c3ccc(F)cc3)[nH]2)CC1`, the log2 fold change growth is -0.12 (inactive).

As to `Cc1cccc(Cn2ccc(NC(=O)c3ccc4c(c3)OCO4)n2)c1`, the log2 fold change growth was -0.327 (inactive).

In the case of `CC1(O)CC(c2nc(-c3ccc4ccc(-c5ccccc5)nc4c3)c3c(N)nccn23)C1` (stereo unspecified), the log2 fold change growth is -0.23 (inactive).

For the molecule `N[C@@H](CC(=O)c1ccc(Cl)cc1Cl)C(Cl)(Cl)Cl`, the log2 fold change growth was -0.444 (inactive).

As to `COc1ccccc1OCCCCn1c(C2CC2)nc2ccccc21`, the log2 fold change growth was 0.559 (inactive).

In the case of `Cc1ccc(NC(=O)c2cc(S(=O)(=O)NC(C)(C)C)ccc2C)nc1`, the log2 fold change growth was 0.26 (inactive).

Turning to `CCCc1ccc(S(=O)(=O)Nc2ccc(CN3CCN(CC4CC4)CC3)cc2)cc1`, the log2 fold change growth is 0.319 (inactive).

`CN(C(=O)c1cc2c(-c3cncnc3)cccc2[nH]1)c1ccccc1`: the log2 fold change growth was -0.492 (inactive).

For the molecule `N#Cc1ccc(-c2ccc(OCC(N)=O)cc2)cc1`, the log2 fold change growth is -0.349 (inactive).

`CCN(CC)C(=O)N1CCN(C)CC1`: the log2 fold change growth is 0.355 (inactive).

With `Clc1cccc(CO[C@H]2CCc3ccccc3[C@@H]2n2ccnn2)c1`, the log2 fold change growth is 0.571 (inactive).

On to `Cc1cc(NC(=O)c2ccc(Oc3ccc(Cl)cc3O)o2)no1`, for which the log2 fold change growth was 0.201 (inactive).

These data come from PubChem BioAssay AID1259336 (Sattelle Laboratory, UCL Respiratory, Division of Medicine, …, 2017).
